Source: PubChem BioAssay (NCATS)
Results filed as inconclusive are left out. Activity calls are given as the source filed them. Unless noted, calls come from the whole dose curve; as a rule, active = well fitted curve in the direction sought with a large enough effect; inconclusive = small, poorly fitted or top-dose-only effect, or another doubt; inactive = no such curve, though single readings can be large; an effect the other way counts as inactive or inconclusive.

Experiments:
[1] = qHTS assay for measurement of the activity of small molecule inhibitors on Zika virus induced Caspase-3 activity in human iPSC derived neural progenitor cells (hNPCs) (AID 1224857); note: % of control where 0% means no effect; nearly all actives have a fitted effect of over 65% in size
How it was run: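 After overnight (16–20 h) culture at 350 cells/well, hNPCs get compound, then ZIKV 2 FFU/cell one hour later. Six hours on, Caspase-Glo 3/7 is added and luminescence measured.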

[2] = qHTS assay for measurement of the activity of small molecule inhibitors on Zika virus induced Caspase-3 activity in human astrocytoma cells (AID 1224859);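 note: plate controls were ZIKV-infected untreated cells for no effect and uninfected cells for full effect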
How it was run: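 Inhibition of Zika-induced caspase-3/7 activity: SNB-19 cells, 1 h compound pretreatment, ZIKV 2 FFU/cell for 6 h at 37 C, Caspase-Glo luminescence read-out.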

[3] = qHTS assay to identify small molecule inhibitors of chordoma cells - UCH-1 (AID 1259355); note: % is set by controls: 0 for no effect and ±100 for the full control effect; nearly all actives have a fitted effect of over 55% in size
How it was run: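 800 cells/well, overnight attach; compounds pinned at 15 concs, then auranofin/camptothecin/doxorubicin/rubitecan/topotecan combo added; 48hr 37 C, 5% CO2; CellTiter-Glo, 30min RT, luminescence.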

[4] = qHTS assay to identify small molecule inhibitors of chordoma cells - UCH-2 (AID 1259356); note: % is set by controls: 0 for no effect and ±100 for the full control effect
[5] = P-glycoprotein substrates identified in KB-8-5-11 adenocarcinoma cell line, qHTS therapeutic library screen (AID 1346987); settings: outcome: dose series up to 44.5 µM; note: % is set by controls: 0 for no effect and ±100 for the full control effect; nearly all actives have a fitted effect of over 65% in size
How it was run: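 Compounds are pinned in dose-response onto KB-8-5-11 cells (500 cells/well, colchicine-free medium) and left 72 h at 37 degree C. CellTiter-Glo luminescence then yields AC50 values.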

[6] = NS1 protein of Zika virus - qHTS assay to identify small molecule inhibitors in human HEK 293 cells (AID 1347053);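 note: plate controls were infected untreated cells for no effect and uninfected cells for full effect; nearly all actives have a fitted effect of over 55% in size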
How it was run: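 TR-FRET signal from two anti-ZIKV NS1 antibodies quantified NS1 in HEK 293 cells 24 h after MR766 infection at MOI = 0.5; compounds were added 1 h before virus. Uninfected cells and infected cells defined the NS1 normalization range.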

[7] = qHTS of pediatric cancer cell lines to identify multiple opportunities for drug repurposing: Primary screen for TC32 cells (AID 1347089); note: % is set by controls: 0 for no effect and ±100 for the full control effect; nearly all actives have a fitted effect of over 60% in size
How it was run: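 TC32 cells, 500-1,000/well in growth medium, compound-treated 48 h at 37 °C; viability from CellTiter-Glo luminescence. Primary screen: MIPE 11-point (0.78 nM–46 µM final), NPC 8-point (0.59 nM–46 µM final); confirmatory at 11-point dilutions.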

[8] = qHTS of pediatric cancer cell lines to identify multiple opportunities for drug repurposing: Primary screen for DAOY cells (AID 1347090);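 note: plate controls were DMSO for no effect and bortezomib for full effect; nearly all actives have a fitted effect of over 55% in size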
How it was run: (§1)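 Cell viability, CellTiter-Glo luminescence; 500-1,000 cells/well, 8- or 11-point titration, 48 h compound exposure at 37 degrees C, 5% CO2. Controls: DMSO neutral, bortezomib 2.3 µM final as positive.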

[9] = qHTS of pediatric cancer cell lines to identify multiple opportunities for drug repurposing: Primary screen for A673 cells (AID 1347092); note: % is set by controls: 0 for no effect and ±100 for the full control effect; nearly all actives have a fitted effect of over 45% in size
How it was run: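 A673 cells (500-1,000 cells/well) were treated 48 hours at 37 degrees C with compounds at 11-point (0.78 nM to 46 µM) or 8-point (0.59 nM to 46 µM) dilutions. Viability read by CellTiter-Glo luminescence; concentration-response curves fitted.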

[10] = qHTS of pediatric cancer cell lines to identify multiple opportunities for drug repurposing: Primary screen for SK-N-MC cells (AID 1347093);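 note: plate controls were DMSO neutral control for no effect and bortezomib for full effect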
How it was run: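 Metabolically active cells were quantified by ATP-dependent luminescence (CellTiter-Glo, 15 min at room temperature) following 48 h treatment. Cells had been plated at 500-1,000 per well and settled for 5 h beforehand.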

[11] = qHTS of pediatric cancer cell lines to identify multiple opportunities for drug repurposing: Primary screen for BT-37 cells (AID 1347094);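 note: plate controls were DMSO for no effect and bortezomib for full effect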
How it was run: (§2)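 Viability was measured as metabolically active cells after 48 hours of treatment, read by CellTiter-Glo luminescence. Compounds were tested at multiple final concentrations, giving concentration-response curves.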

[12] = qHTS of pediatric cancer cell lines to identify multiple opportunities for drug repurposing: Primary screen for NB-EBc1 cells (AID 1347095);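 note: plate controls were DMSO neutral control for no effect and bortezomib for full effect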
How it was run: as §2

[13] = qHTS of pediatric cancer cell lines to identify multiple opportunities for drug repurposing: Primary screen for Saos-2 cells (AID 1347097); note: % is set by controls: 0 for no effect and ±100 for the full control effect; nearly all actives have a fitted effect of over 40% in size
How it was run: as §2

[14] = qHTS of pediatric cancer cell lines to identify multiple opportunities for drug repurposing: Primary screen for SK-N-SH cells (AID 1347098); note: % is set by controls: 0 for no effect and ±100 for the full control effect; nearly all actives have a fitted effect of over 65% in size
How it was run: (§3)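 Cells (500-1,000/well) rested 5 h, then received compounds for 48 h; metabolically active cells were measured by CellTiter-Glo luminescence. Final concentrations spanned up to 46 µM (MIPE, 11-point) or 0.59 nM-46 µM (NPC, 8-point) in primary screens, 11-point in follow-ups.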

[15] = qHTS of pediatric cancer cell lines to identify multiple opportunities for drug repurposing: Primary screen for LAN-5 cells (AID 1347100);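 note: plate controls were DMSO neutral control for no effect and bortezomib positive control for full effect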
How it was run: as §3

[16] = qHTS of pediatric cancer cell lines to identify multiple opportunities for drug repurposing: Primary screen for U-2 OS cells (AID 1347096);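 note: plate controls were DMSO wells for no effect and bortezomib positive control wells for full effect; nearly all actives have a fitted effect of over 50% in size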
How it was run: as §3

[17] = qHTS of pediatric cancer cell lines to identify multiple opportunities for drug repurposing: Primary screen for NB1643 cells (AID 1347099);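 note: plate controls were DMSO neutral control for no effect and bortezomib positive control for full effect; nearly all actives have a fitted effect of over 50% in size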
How it was run: as §2

[18] = qHTS of pediatric cancer cell lines to identify multiple opportunities for drug repurposing: Primary screen for SJ-GBM2 cells (AID 1347091);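 note: plate controls were DMSO neutral control for no effect and bortezomib for full effect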
How it was run: as §1

[19] = qHTS profiling of the MIPE4 collection as inhibitors of Plasmodium falciparum (HB3) proliferation (AID 743347; call rule not given here;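 note: plate controls were DMSO vehicle wells for no effect and artemisinin wells for full effect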); settings: P. falciparum HB3 in erythrocytes, SYBR Green DNA, 72 h; at 9.64 µM (top of the series) unless noted
How it was run: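 Parasite DNA was quantified by SYBR Green I fluorescence (ex 485, em 535 nm) after overnight lysis in saponin/Triton buffer at room temperature. Cultures at 0.3% parasitemia and 2.5% hematocrit were first exposed to compound for 72 h at 37 C; signals were normalised to artemisinin (0.29 uM) and vehicle wells.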

C[N+]1(C)CCCC(OC(=O)C(O)(c2ccccc2)c2ccccc2)C1 (configuration not stated)
inactive: outcome [1] | outcome [2] | outcome [3] | outcome [4] | outcome [5] | outcome [6] | outcome [7] | outcome [8] | outcome [9] | Potency [10] | outcome [11] | outcome [12] | outcome [13] | outcome [14] | outcome [15]

NCC1CCC(C(=O)Oc2ccc(CCC(=O)O)cc2)CC1 (configuration not stated)
inactive: outcome [1] | outcome [2] | outcome [3] | outcome [4] | outcome [5] | outcome [6] | outcome [7] | outcome [8] | outcome [9] | Potency [10] | outcome [11] | outcome [16] | outcome [13] | Potency [17] | outcome [15]

NS(=O)(=O)c1ccc(C(=O)O)cc1
inactive: outcome [1] | outcome [2] | outcome [3] | outcome [4] | outcome [5] | outcome [6] | outcome [7] | outcome [8] | outcome [9] | Potency [10] | outcome [11] | outcome [12] | outcome [16] | outcome [13] | outcome [14] | Potency [17] | outcome [15]

O=C(O)c1cc(=O)c2ccccc2o1
inactive: outcome [1] | outcome [2] | outcome [3] | outcome [4] | outcome [5] | outcome [6] | outcome [7] | outcome [8] | Potency [10] | outcome [11] | outcome [12] | outcome [16] | outcome [13] | outcome [14] | Potency [17] | outcome [15]

CC1CCc2cc(F)cc3c(=O)c(C(=O)O)cn1c23 (configuration not stated)
inactive: outcome [1] | outcome [2] | outcome [3] | outcome [4] | outcome [6] | outcome [7] | outcome [8] | outcome [18] | outcome [9] | Potency [10] | outcome [11] | outcome [12] | outcome [16] | outcome [13] | outcome [14] | Potency [17] | outcome [15]

COc1ccc2cc(CCC(C)=O)ccc2c1
inactive: outcome [1] | outcome [2] | outcome [3] | outcome [4] | outcome [5] | outcome [6] | outcome [7] | outcome [8] | outcome [9] | Potency [10] | outcome [11] | outcome [12] | outcome [16] | outcome [13] | Potency [17] | outcome [15]

CCN(CC)CCOC(=O)C(c1ccccc1)c1ccccc1
inactive: outcome [1] | outcome [2] | outcome [3] | outcome [4] | outcome [5] | outcome [6] | outcome [7] | outcome [8] | outcome [9] | outcome [11] | outcome [12] | outcome [13] | outcome [14] | Potency [17] | outcome [15]

Cc1ccsc1C(=CCCN1CCC[C@@H](C(=O)O)C1)c1sccc1C
inactive: outcome [1] | outcome [2] | outcome [3] | outcome [4] | outcome [5] | outcome [6] | outcome [7] | outcome [8] | outcome [12] | outcome [16] | outcome [13] | outcome [14] | Potency [17] | outcome [15]

COC(=O)c1ccccc1C(=O)c1ccc(OCCN2CCCCC2)cc1
inactive: outcome [1] | outcome [2] | outcome [3] | outcome [4] | outcome [6] | outcome [7] | outcome [8] | outcome [18] | outcome [9] | Potency [10] | outcome [11] | outcome [12] | outcome [16] | outcome [13] | Potency [17] | outcome [15]

COc1ccccc1Oc1c(NS(=O)(=O)c2ccc(C(C)(C)C)cc2)nc(-c2ncccn2)nc1OCCO
inactive: outcome [1] | outcome [2] | outcome [3] | outcome [4] | outcome [5] | outcome [6] | outcome [7] | outcome [18] | outcome [9] | Potency [10] | outcome [11] | outcome [16] | outcome [13] | outcome [14] | Potency [17] | outcome [15]

NNc1nnc(NN)c2ccccc12
inactive: outcome [1] | outcome [2] | outcome [3] | outcome [4] | outcome [5] | outcome [6] | outcome [7] | outcome [8] | outcome [9] | Potency [10] | outcome [11] | outcome [12] | outcome [13] | outcome [14] | Potency [17] | outcome [15]

C[N+](C)(C)CC(O)CC(=O)[O-] (configuration not stated)
inactive: outcome [1] | outcome [2] | outcome [3] | outcome [4] | outcome [5] | outcome [6] | outcome [7] | outcome [8] | outcome [9] | Potency [10] | outcome [12] | outcome [16] | outcome [14] | Potency [17] | outcome [15]

CCCC(O)C(CC)CO (configuration not stated)
inactive: outcome [1] | outcome [2] | outcome [3] | outcome [4] | outcome [5] | outcome [6] | outcome [7] | outcome [8] | outcome [9] | Potency [10] | outcome [11] | outcome [12] | outcome [16] | outcome [13] | outcome [14] | Potency [17] | outcome [15]

Cc1cc(C)nc(NS(=O)(=O)c2ccc(N)cc2)n1
inactive: outcome [1] | outcome [2] | outcome [3] | outcome [4] | outcome [5] | outcome [7] | outcome [8] | outcome [18] | outcome [9] | Potency [10] | outcome [11] | outcome [12] | outcome [16] | outcome [13] | outcome [15]

CCCCCCCCCCOc1cc2c(=O)c(C(=O)OCC)c[nH]c2cc1OCC
3.33% [at 28.5 µM]: growth, % of control [19]
inactive: activity change, negative = inhibition [1] 9.1% [at 4.53 µM] | activity change, negative = inhibition [2] -3.7% [at 4.53 µM] | outcome [3] | outcome [4] | outcome [5] | activity change, negative = inhibition [6] -16.6% [at 4.81 µM] | activity change, negative = cytotoxic [7] 8.44% [at 4.81 µM] | activity change, negative = cytotoxic [8] -4.32% [at 4.84 µM] | activity change, negative = cytotoxic [9] -6.98% [at 4.84 µM] | activity change, negative = cytotoxic [10] -8.08% [at 4.84 µM] | activity change, negative = cytotoxic [11] 9.52% [at 6.03 µM] | activity change, negative = cytotoxic [12] 9.4% [at 4.84 µM] | activity change, negative = cytotoxic [16] 0.999% [at 4.84 µM] | activity change, negative = cytotoxic [17] 5.42% [at 4.84 µM] | activity change, negative = cytotoxic [15] 22.4% [at 4.84 µM]

NC(N)=NS(=O)(=O)c1ccc(N)cc1
inactive: outcome [1] | outcome [2] | outcome [3] | outcome [4] | outcome [5] | outcome [6] | outcome [7] | outcome [8] | outcome [9] | outcome [11] | outcome [12] | outcome [13] | outcome [14] | outcome [15]

CN(C/C=C/C#CC(C)(C)C)Cc1cccc2ccccc12
inactive: outcome [1] | outcome [2] | outcome [3] | outcome [4] | outcome [5] | outcome [6] | outcome [7] | outcome [18] | outcome [16] | outcome [14] | Potency [17] | outcome [15]
